From PubChem BioAssay AID1347076 (National Center for Advancing Translational Sciences (NCATS), 2019)
Out of some 400,000 compounds screened, about 13,000 (3.2%) were called active. Not shown: some 18% with an inconclusive outcome. Calls come from the whole dose curve; as a rule, active = well fitted cell-killing curve with a large enough effect; inconclusive = small, poorly fitted or top-dose-only effect, or effect the other way; inactive = flat fitted curve, though single readings scatter. Shown is part of a subset that was picked to be rich in actives.

Assay: qHTS assay for MDR1-selective chemotherapeutics: Primary screen using the drug-selected MDR subline cells KB-V1; note: nearly all actives have a fitted effect of over 60% in size
Conditions: KB-V1 MDR cells viability, CellTiter-Glo, 72 h; series mostly up to 46.1 µM; activity change, negative = cytotoxicity: at the top concentration
Source text: A prime difficulty in effectively treating cancer is the development of cellular resistance to multiple structurally unrelated anticancer drugs, a phenomenon known as multidrug resistance (MDR). […] Numerous strategies to overcome P-gp-mediated MDR have been explored, including the design of drugs that evade recognition and efflux, and development of inhibitors to block efflux and restore drug accumulation. […] An alternative approach is to exploit resistance by identifying drugs that target MDR cells over the non-resistant parental cells from which they were selected. […] The development of MDR1-selective agents represents a new strategy for resolving multidrug resistance, as it remains a long-standing clinical challenge for cancer chemotherapy.
Our goal is to identify compounds that selectively kill P-gp-expressing MDR cells. We will identify MDR1-selective compounds by comparing toxicity of compounds in the screening library against parental, drug-naive (KB-3-1) adenocarcinoma cells as well as their drug-selected MDR sub-line (KB-V1). The differential toxicity of compounds against these two cell lines will be used to identify MDR1-selective compounds, whose cytotoxicity is potentiated, rather than diminished, by P-gp expression. This assay will be utilized to conduct a quantitative high-throughput screen (qHTS) in collaboration with the NIH Chemical Genomics Center to identify selective agents, and probe hits arising from the screen will be validated using secondary assays and characterized through a well-established follow-up research program. This screen was run against the entire NCGC library collection of about 400,000 compounds.
NIH Molecular Libraries Probe Production Network [MLPCN]
NIH Chemical Genomics Center [NCGC]
PI: Michael Gottesman, National Cancer Institute, NIH
Briefly, 5 microL of media containing either KB-V1 cells (columns 1-2, 4-48) are dispensed into Greiner white, treated solid-bottom 1536-well assay plates (media-only control is added to column 3). Compounds are then transferred via Kalypsys pin tool equipped with 1536-pin array (10 nL slotted pins, V&P Scientific, San Diego, CA). Following addition of compound, the plates are incubated at 37 degrees C for 72 hours. CellTiter-Glo (2.5 µL/well) is then added, and the plates are read in a ViewLux reader (Perkin-Elmer, clear luminescence filter, 1 second exposure, 1x binning) following a 10 minute incubation. All cells are dispensed in DMEM phenol-red free media containing 10% FBS.
Library plates were screened starting from the lowest and proceeding to the highest concentration. Vehicle-only plates, with DMSO being pin-transferred to columns 5-48, will be inserted uniformly at the beginning and the end of each library in order to monitor and record any shifts in the background, which can be affected by reagent dispensers or loss in enzyme activity over time. Screening data will be corrected, normalized, and concentration-effect relationships will be derived by using publicly-available NCGC, NCATS curve fitting algorithms (http://ncgc.nih.gov/pub/openhts).
% is set by controls: 0 for no effect and ±100 for the full control effect; potency is the fitted concentration of half-maximal effect.

Structure (SMILES)	activity change, negative = cytotoxicity	Potency
Cc1sc2ccccc2c1CNC[C@H]1O[C@@H](n2ccc(=O)[nH]c2=O)[C@H](O)[C@@H]1O	5.69% (inactive)	–
Cc1nn(-c2ccccc2)c(Cl)c1/C=N/NC(=O)c1nn(C)cc1[N+](=O)[O-]	-21.2% (inactive)	–
N#CCC(=O)N/N=C/c1cn(Cc2ccc3ccccc3c2)c2ccccc12	-0.985% (inactive)	–
COc1ccc(NC(=O)CCC(=O)N2CCN(S(=O)(=O)c3ccc(C)cc3)CC2)c(OC)c1	-3.16% (inactive)	–
CCOC(=O)[C@]12CCC=C1N(Cc1ccco1)C(=O)[C@H](CC(=O)NCc1cccc(C(F)(F)F)c1)C2	-5.43% (inactive)	–
CCCSc1nc(NCc2ccco2)c2c3c(sc2n1)COC(C)(CC)C3 (stereo unspecified)	–	16.4 µM (active)
CN(c1ccccc1)S(=O)(=O)c1ccc(C(=O)NCc2cccnc2)cc1	-8.64% (inactive)	–
CN(C)Cc1cn(-c2ccccc2)nc1-c1ccccc1	-7.78% (inactive)	–
O=C(/C=C/[C@H]1O[C@@H](n2ccc(=O)[nH]c2=O)[C@H](O)[C@@H]1O)NCc1ccccn1	-12.4% (inactive)	–
Cc1ccc(S(=O)(=O)N2C[C@@H](C)[C@]3(C2)[C@H](O)[C@H](OC(=O)NCc2ccccc2)C[C@H]2C(=O)N(c4ccccc4)C(=O)[C@H]23)cc1	29.5% (inactive)	–
Cc1cccc(C(=O)NC2CCN(CC(=O)Nc3cccc(Cl)c3)CC2)c1	-32.8% (inactive)	–
COc1ccc(NC(=O)CN2C(=O)CSc3ccc(S(=O)(=O)N4CCC(C)CC4)cc32)cc1	-1.13% (inactive)	–
Cc1ccc(C)c(NC(=O)CSc2nc3c(oc4ccccc43)c(=O)n2-c2ccccc2)c1	–	7.31 µM (active)
COCCn1c(SCC(=O)c2cc(C)ccc2C)nc2cc(C(=O)NC3CCCC3)ccc2c1=O	-7.24% (inactive)	–
COc1ccc(/C=C/c2ccnc3ccccc23)cc1OC	-2.31% (inactive)	–
C=CCOC(=O)c1ccccc1C(=O)OCC=C	28.4% (inactive)	–
CCn1c(=N)n(CC(=O)c2cccc(OC)c2)c2ccccc21	–	8.2 µM (active)
Cc1ccc(S(=O)(=O)N2CCN(S(=O)(=O)N3CCOCC3)CC2)cc1	6.91% (inactive)	–
COc1cc(OC)cc(C(=O)NC(C(=O)N2CCC2)C(C)C)c1 (stereo unspecified)	-1.52% (inactive)	–
Cc1ccc(S(=O)(=O)NCCC(=O)NCc2ccc(Cl)cc2)cc1C	9.48% (inactive)	–
CC1CCN(c2ccc([N+](=O)[O-])cc2C(N)=O)CC1	-27.9% (inactive)	–
CC1(C(=O)NS(=O)(=O)c2ccc(Cl)cc2)CCN1C(=O)CC1CCCC1 (stereo unspecified)	5.47% (inactive)	–

Structure (SMILES)	activity change, negative = cytotoxicity	Potency
COC(=O)c1ccc(C(=O)OC)c(NC(=S)N2CCN(c3cc(Cl)ccc3C)CC2)c1	–	20.6 µM (active)
COC(=O)[C@@]1(Cc2ccc(F)cc2)[C@H]2c3cc(C(=O)N4CCCC4)n(C[C@H](O)CO)c3C[C@H]2CN1C(=O)c1ccccc1	24.6% (inactive)	–
CC(C)CNS(=O)(=O)c1ccc(CCC(=O)NCc2ccc(Cl)cc2)cc1	-5.32% (inactive)	–
CCOc1ccc(-c2n[nH]c(=S)n2/N=C/c2cc3c(cc2[N+](=O)[O-])OCO3)cc1	-20.5% (inactive)	–
COC(=O)[C@@]12C[C@@H](CC(=O)NCCCCc3ccccc3)C(=O)N(Cc3ccccc3)C1=CCC(C)(C)C2	–	23.1 µM (active)
N#CCSc1nc2ccc(N3CCOCC3)cc2c(=O)n1CCc1ccccc1	–	3.26 µM (active)
CCC(c1nnnn1C1CCCC1)N(Cc1cccs1)Cc1cc2cccc(C)c2[nH]c1=O (stereo unspecified)	–	23.1 µM (active)
Cc1cccc(NC(=O)N(Cc2cc3cc(C)cc(C)c3[nH]c2=O)CC2COCCO2)c1 (stereo unspecified)	6.39% (inactive)	–
O=S1(=O)CC(N2CCN(c3ccccn3)CC2)CN1Cc1ccc(F)cc1 (stereo unspecified)	-24.7% (inactive)	–
CCN(CC(=O)Nc1ccc(NC(C)=O)cc1)C(=O)C1CC(=O)N(c2ccc3c(c2)OCCO3)C1 (stereo unspecified)	24.5% (inactive)	–
C[C@@H]1CN([C@@H](C)CO)C(=O)c2c(c3ccccc3n2C)-c2ccccc2CO[C@H]1CN(C)C(=O)C1CC1	2.91% (inactive)	–
Cn1c(CNC(=O)C(C)(C)C)nc2ccccc21	-2.97% (inactive)	–
Brc1cccc[n+]1Cc1cccc(C[n+]2ccccc2Br)c1	1.12% (inactive)	–
COc1cccc(CNc2nc3cc(-c4csc5ccccc45)sc3c(=O)n2C)c1	1.56% (inactive)	–
Cn1ccc(NC(=O)Nc2ccc(Cl)cc2)n1	4.41% (inactive)	–
Cc1ccc(-c2nnc3ccc(SCC(N)=O)nn23)cc1	-16.7% (inactive)	–
COc1ccc(NCc2nnc(SCc3ccccc3)n2-c2ccc(OC)cc2)cc1	–	8.2 µM (active)
CCCCN1C(=O)C(CC(=O)NC(c2ccccc2)c2ccccc2)CC(C(=O)N2CCOCC2)=C1C (stereo unspecified)	-12.8% (inactive)	–
COc1ccc(CCNC(=O)CCCCn2c(=O)c3ccccc3n(Cc3ccccc3C)c2=O)cc1OC	-3.1% (inactive)	–
COCCNc1ncnc2c1ncn2[C@H]1CN(CCN2CCOCC2)C[C@@H](CO)O1	3.73% (inactive)	–
CC1CCCCN1S(=O)(=O)c1ccc(F)c(C(=O)Nc2ccccc2C(F)(F)F)c1 (stereo unspecified)	-13.5% (inactive)	–
O=C(Nc1nc2ccccc2s1)c1ccc2c(c1)OCO2	-25.4% (inactive)	–

Structure (SMILES)	activity change, negative = cytotoxicity	Potency
O=C(Oc1ccc(-c2nc(-c3ccccn3)no2)cc1)c1ccccc1	–	7.31 µM (active)
CN(Cc1ccccc1)C(=O)c1cn(C)c2ccc(S(=O)(=O)N3CCCCC3)cc2c1=O	17.2% (inactive)	–
COC(=O)C1=C(C)NC(=O)CC1c1ccccc1OC (stereo unspecified)	-1.64% (inactive)	–
CCNC(=O)C1CCCN(C(=O)c2ccc(OC)cc2OC)CC1 (stereo unspecified)	2.93% (inactive)	–
OC[C@@H]1CN(Cc2cccs2)C[C@H](n2cnc3c(NC4CCCC4)ncnc32)O1	2.36% (inactive)	–
Cc1ccc(C(=O)N2c3ncnn3C3(CCCCC3)[C@@H]3CCCC[C@@H]32)cc1	-14.7% (inactive)	–
O=C1c2ccccc2C(=O)N1c1ccc(S(=O)(=O)N2CCOCC2)c2ccccc12	17.2% (inactive)	–
O=C1CCCc2c1[nH]c1ccc(Br)cc21	–	0.517 µM (active)
Cc1ccc(C(=O)NNC(=O)OC(C)(C)C)c(Cl)c1	15.5% (inactive)	–
C=CCn1c(C)cc(C2=NNC(=NCC)SC2)c1C	0% (inactive)	–
C[N+](C)(C)CCNC(=O)c1c[nH]c2ccccc12	19% (inactive)	–
COc1ccccc1NC(=O)C(CC(=O)O)Cc1cc(C)cc(C)c1 (stereo unspecified)	22.5% (inactive)	–
O=[n+]1c2c(n([O-])c3cc(Br)ccc31)CCC2	0% (inactive)	–
CCOC(=O)c1c(NC(=O)Cn2nc(C(F)(F)F)cc2C)sc2c1CCC2	–	20.6 µM (active)
CCOC(=O)/C(=C\c1ccc([N+](=O)[O-])cc1)C(=O)c1cc(C(C)=O)c(Nc2ccccc2)s1	–	8.2 µM (active)
Cc1ccn(CC(=O)N2N=C(C(F)F)CC2(O)C(F)F)n1 (stereo unspecified)	13.8% (inactive)	–
Nc1nc2c(ncn2[C@@H]2O[C@H](CNS(=O)(=O)N3CCc4ccccc4C3)[C@@H](O)[C@H]2O)c(=O)[nH]1	1.53% (inactive)	–
CCn1cc2nc(SCc3cccc(F)c3)n(CCc3ccccc3)c(=O)c2n1	-1.77% (inactive)	–
CCOC(=O)c1cc(-c2ccccc2)n(-c2cccc(C(=O)Nc3cc(OC)cc(OC)c3)c2)c1C	17.9% (inactive)	–
COc1cc(OC)c(OC)cc1/C=C1\C=Cc2ccccc21	-1.45% (inactive)	–
O=C(CC1CCCCC1)NCc1ccccc1	-3.84% (inactive)	–
COc1ccc(CN2C(=O)C(CC(=O)NCCCCc3ccccc3)CC(C(=O)N3CCOCC3)=C2C)cc1 (stereo unspecified)	17.3% (inactive)	–
